# Assay results taken from PMC11006913.
# Columns and labels:
# PRRX1 [1] = target: PRRX1 (Homo sapiens, UniProt P54821 80-166, F113S); assay: PBM; 200 nM protein, PBS; conditions: dsDNA, one strand shown
# PRRX1 [2] = target: PRRX1 (Homo sapiens, UniProt P54821 80-166); assay: PBM; 200 nM protein, PBS; conditions: dsDNA, one strand shown
# PRRX1 (Homo sapiens, UniProt P54821 80-166), sequence (P54821 80-166): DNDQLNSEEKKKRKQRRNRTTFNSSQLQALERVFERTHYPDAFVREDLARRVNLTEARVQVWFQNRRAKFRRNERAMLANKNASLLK
# PRRX1 (Homo sapiens, UniProt P54821 80-166, F113S), sequence (P54821 80-166 F113S): as the sequence (P54821 80-166) above, with F34S counted along it
Sequence,binding signal (PRRX1 [1]),binding signal (PRRX1 [2])
GCTCTTCC,"9.47 upbm affinity estimate (log intensity, higher = more binding, comparable within an allelic series)","9.1 upbm affinity estimate (log intensity, higher = more binding, comparable within an allelic series)"
AGGTTCGC,"9.34 upbm affinity estimate (log intensity, higher = more binding, comparable within an allelic series)","9.02 upbm affinity estimate (log intensity, higher = more binding, comparable within an allelic series)"
AATTCAGG,"9.89 upbm affinity estimate (log intensity, higher = more binding, comparable within an allelic series)","11.3 upbm affinity estimate (log intensity, higher = more binding, comparable within an allelic series)"
AATATTAG,"10.5 upbm affinity estimate (log intensity, higher = more binding, comparable within an allelic series)","12.4 upbm affinity estimate (log intensity, higher = more binding, comparable within an allelic series)"
CGACGGAA,"9.54 upbm affinity estimate (log intensity, higher = more binding, comparable within an allelic series)","9.34 upbm affinity estimate (log intensity, higher = more binding, comparable within an allelic series)"
GCACGTCC,"9.49 upbm affinity estimate (log intensity, higher = more binding, comparable within an allelic series)","9.27 upbm affinity estimate (log intensity, higher = more binding, comparable within an allelic series)"
CGTGTGCA,"9.54 upbm affinity estimate (log intensity, higher = more binding, comparable within an allelic series)","9.31 upbm affinity estimate (log intensity, higher = more binding, comparable within an allelic series)"
TTAACAAA,"10.5 upbm affinity estimate (log intensity, higher = more binding, comparable within an allelic series)","12.4 upbm affinity estimate (log intensity, higher = more binding, comparable within an allelic series)"
ACCGTGCG,"9.48 upbm affinity estimate (log intensity, higher = more binding, comparable within an allelic series)","9.43 upbm affinity estimate (log intensity, higher = more binding, comparable within an allelic series)"
GCAAGGCC,"9.45 upbm affinity estimate (log intensity, higher = more binding, comparable within an allelic series)","9.29 upbm affinity estimate (log intensity, higher = more binding, comparable within an allelic series)"
CAGAGAGC,"9.56 upbm affinity estimate (log intensity, higher = more binding, comparable within an allelic series)","9.55 upbm affinity estimate (log intensity, higher = more binding, comparable within an allelic series)"
AATAGGGT,"10.2 upbm affinity estimate (log intensity, higher = more binding, comparable within an allelic series)","11.5 upbm affinity estimate (log intensity, higher = more binding, comparable within an allelic series)"
CATCGGAC,"9.34 upbm affinity estimate (log intensity, higher = more binding, comparable within an allelic series)","9.14 upbm affinity estimate (log intensity, higher = more binding, comparable within an allelic series)"
ACGCGCGG,"9.42 upbm affinity estimate (log intensity, higher = more binding, comparable within an allelic series)","9.29 upbm affinity estimate (log intensity, higher = more binding, comparable within an allelic series)"
AATATGCC,"9.8 upbm affinity estimate (log intensity, higher = more binding, comparable within an allelic series)","11.1 upbm affinity estimate (log intensity, higher = more binding, comparable within an allelic series)"
CGTCTGGA,"9.4 upbm affinity estimate (log intensity, higher = more binding, comparable within an allelic series)","9.19 upbm affinity estimate (log intensity, higher = more binding, comparable within an allelic series)"
CTAGACCC,"9.44 upbm affinity estimate (log intensity, higher = more binding, comparable within an allelic series)","9.31 upbm affinity estimate (log intensity, higher = more binding, comparable within an allelic series)"

Sequence,binding signal (PRRX1 [1]),binding signal (PRRX1 [2])
CGGACGAC,"9.43 upbm affinity estimate (log intensity, higher = more binding, comparable within an allelic series)","9.26 upbm affinity estimate (log intensity, higher = more binding, comparable within an allelic series)"
GAACAGCC,"9.48 upbm affinity estimate (log intensity, higher = more binding, comparable within an allelic series)","9.53 upbm affinity estimate (log intensity, higher = more binding, comparable within an allelic series)"
GCCTCTCA,"9.4 upbm affinity estimate (log intensity, higher = more binding, comparable within an allelic series)","9.09 upbm affinity estimate (log intensity, higher = more binding, comparable within an allelic series)"
CCAAGCTC,"9.29 upbm affinity estimate (log intensity, higher = more binding, comparable within an allelic series)","9.43 upbm affinity estimate (log intensity, higher = more binding, comparable within an allelic series)"
ACAGTCGG,"9.61 upbm affinity estimate (log intensity, higher = more binding, comparable within an allelic series)","9.49 upbm affinity estimate (log intensity, higher = more binding, comparable within an allelic series)"
CCGAACCC,"9.23 upbm affinity estimate (log intensity, higher = more binding, comparable within an allelic series)","9.29 upbm affinity estimate (log intensity, higher = more binding, comparable within an allelic series)"
AGCTCGCA,"9.52 upbm affinity estimate (log intensity, higher = more binding, comparable within an allelic series)","9.05 upbm affinity estimate (log intensity, higher = more binding, comparable within an allelic series)"
CCAAGACG,"9.45 upbm affinity estimate (log intensity, higher = more binding, comparable within an allelic series)","9.18 upbm affinity estimate (log intensity, higher = more binding, comparable within an allelic series)"
ACGTCGCC,"9.31 upbm affinity estimate (log intensity, higher = more binding, comparable within an allelic series)","9.36 upbm affinity estimate (log intensity, higher = more binding, comparable within an allelic series)"
CTGATGAA,"10 upbm affinity estimate (log intensity, higher = more binding, comparable within an allelic series)","11.2 upbm affinity estimate (log intensity, higher = more binding, comparable within an allelic series)"
AGCCTTTC,"9.3 upbm affinity estimate (log intensity, higher = more binding, comparable within an allelic series)","8.88 upbm affinity estimate (log intensity, higher = more binding, comparable within an allelic series)"
CCGGGGTC,"9.27 upbm affinity estimate (log intensity, higher = more binding, comparable within an allelic series)","9.54 upbm affinity estimate (log intensity, higher = more binding, comparable within an allelic series)"
AATGAGGG,"9.96 upbm affinity estimate (log intensity, higher = more binding, comparable within an allelic series)","11.2 upbm affinity estimate (log intensity, higher = more binding, comparable within an allelic series)"
ATCATCAC,"10.1 upbm affinity estimate (log intensity, higher = more binding, comparable within an allelic series)","11.5 upbm affinity estimate (log intensity, higher = more binding, comparable within an allelic series)"
CCCAACGC,"9.62 upbm affinity estimate (log intensity, higher = more binding, comparable within an allelic series)","9.3 upbm affinity estimate (log intensity, higher = more binding, comparable within an allelic series)"
CCCCTTGC,"9.32 upbm affinity estimate (log intensity, higher = more binding, comparable within an allelic series)","9.53 upbm affinity estimate (log intensity, higher = more binding, comparable within an allelic series)"
GCTGGACC,"9.41 upbm affinity estimate (log intensity, higher = more binding, comparable within an allelic series)","9.43 upbm affinity estimate (log intensity, higher = more binding, comparable within an allelic series)"
